FMDV antiviral: antivirals against foot and mouth disease virus; FMDV antiviral cell-based qHTS; Potency, µM (highest dose often 57.9 µM), without a hit: at the highest dose activity change, negative = inhibition, actives largely listed as inhibitors; hit rate 1.2% among 410,000; AID 1159524; calls by dose curve; tested in HEK293T cells; further: read-out not given here; potency means the concentration at half of the fitted maximal effect; on the % scale 0 is the no-effect control and ±100 the full control effect; nearly all actives have a fitted effect of over 45% in size
Cycloheximide cs: affects cycloheximide protein synthesis inhibition readout, counter-screen | cell reporter, cycloheximide protein synthesis inhibition counterscreen | max response, % | AID 2314 | hit rate 12% among 300,000; in the data active means max response mostly above about 13%, no sharp cut-off; inactive means mostly below about 14%; further: read at 38.3 µM for the half of the compounds with a filed dose; 0% is about no effect
Shiga toxin inh: inhibitors of Shiga toxin in Vero cells | Vero cells, Shiga toxin protein synthesis inhibition reporter | inhibition, % at 38.7 µM | hit rate 9.2% among 290,000; in the data active means inhibition mostly above about 28%, no sharp cut-off; inactive means mostly below about 43%; further: 0% is about no effect
Sm TGR inh: inhibitors of Schistosoma mansoni thioredoxin glutathione reductase. Q962Y6. purified TGR, DTNB reduction, TNB absorbance 405 nm. Potency, µM (top dose mostly 114 µM), without a hit: top-dose activity change, negative = inhibition, most hits filed as inhibitors. hit rate 3% among 360,000; active means well fitted inhibition curve with a large enough effect; inconclusive means small, poorly fitted or top-dose-only effect; inactive means no such curve, though single readings can be large or run the other way; further: potency means the concentration at half of the fitted maximal effect; on the % scale 0 is the no-effect control and ±100 the full control effect; nearly all actives have a fitted effect of over 60% in size
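Kinetic colorimetric format: TGR-catalysed, NADPH-driven DTNB reduction monitored via TNB absorbance. Enzyme dispensed at 20 nM; compound exposure 15 min at room temperature before reaction start.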
The depositor's hits bear a star; u = inconclusive; x = no result given. Hits are enriched below; roughly 12% of the tested compounds scored in any of these assays.

SMILES	FMDV antiviral	Cycloheximide cs	Shiga toxin inh	Sm TGR inh
CN(CCc1ccccc1)C(=O)c1cc(COc2cccc(C(F)(F)F)c2)on1	13.3%	23.5*	60.4*	-14.7%
CSc1ccccc1C(=O)Nc1cc(C)ccc1C	-12.9%	-2.4	-11.1	x
O=C(NCc1cccs1)c1cc2c(s1)CCCC2	43.9%	45.1*	85.8*	6.6%
COc1cc(/C=N/N2CCOCC2)ccc1OCc1ccccc1	0.0%	16.3*	36.0	0.9%
Cc1cc(N2CCN(c3cccc(C)c3C)CC2)n2nc(C)c(-c3ccc(Cl)cc3)c2n1	-7.5%	x	x	-3.3%
Oc1ccc(-c2csc(Nc3ncccn3)n2)cc1O	-74.7%	32.8*	103.2*	u
Oc1c(Cl)cc(Cl)cc1/C=N/c1nc(-c2ccc(Cl)cc2)cs1	34.1%	1.8	16.5	u
CCCCCCCC(=O)OCCOC(=O)CCCCCCC	x	-8.5	-5.6	x
Cc1c(C)c2c(c(C)c1O)CCC(C)(COc1ccc(Cc3sc(=O)[nH]c3O)cc1)O2 (stereo not given)	x	0.8	15.2	x
O=C(COc1ccccc1Cl)NC(=O)NC1CCCCC1	37.1%	x	x	0.1%
CNC(=O)/C(C#N)=C/c1ccc(OCCOc2ccccc2)cc1	0.0%	10.5*	14.9	-8.7%
COc1ccccc1Nc1nc(-c2ccc3c(c2)NC(=O)CO3)cs1	u	20.0*	48.2	4.2%
O=C(NCc1ccncc1)c1nc(-c2cccs2)no1	0.1%	-2.4	2.3	0.0%
COc1ccc(/C=N/NC(=O)CSCC(=O)Nc2ccccc2)cc1OC	8.3%	-0.7	-22.2	6.0%
CCOc1ccc(-n2nc(CO)c(C(=O)NCC(C)O)n2)cc1 (stereo not given)	7.3%	x	x	-2.0%
CCOc1ccc(NC(=O)c2cc(-c3ccc(C)c(F)c3)on2)c([N+](=O)[O-])c1	-2.6%	x	x	5.2%
CC(=O)Nc1ccccc1-c1nc2ccccc2n(CC(=O)c2ccc(C)c(C)c2)c1=O	-19.0%	x	x	-17.0%
Cc1ccc(Cl)cc1NC(=O)COc1ccccc1	38.4%	15.6*	30.4	6.2%
CCOc1cc(-c2ccc3c(c2)OCO3)cc(=O)c2c(C)oc(C)c12	x	-3.0	-4.9	35.5µM*
CN(Cc1ccccc1)C(=O)COC(=O)c1ccc(Cl)cc1N	-2.6%	28.7*	46.5	0.2%
COc1ccc(-c2cc(-c3ccccc3)nc(-c3ccc4c(c3)NC(=O)CO4)c2)cc1	u	8.9	25.2	-15.0%
Cc1ccc2c(c1)N(C(=O)N1CCC(C(=O)NCCc3ccc(Cl)cc3)CC1)CC(C)O2 (stereo not given)	0.0%	x	x	0.4%
CC(C)(C)SCCNC(=O)Nc1ccccc1	14.3%	21.5*	19.0*	-2.2%
COc1ccc(-n2c(C)cc(/C=C3\SC(=S)NC3=O)c2C)cc1	57.4%	5.9	12.9	2.1%
CC(NC(=O)/C=C/c1ccco1)c1nc2ccccc2n1Cc1ccccc1F (stereo not given)	-9.6%	27.4*	59.8	35.5µM*
SMILES	FMDV antiviral	Cycloheximide cs	Shiga toxin inh	Sm TGR inh
CC(=Nc1ccccc1)C1=C(O)CSC1=O	67.8%	32.1*	49.1	0.0%
CCOC(=O)c1c(C)[nH]c(C(=O)COC(=O)c2ccccn2)c1C	0.0%	37.7*	99.6*	u
N#C/C(=C/Nc1ccccc1)c1ccsc1	-9.3%	27.0*	41.9*	4.7%
CCN(CC)CCn1c(-c2ccccc2)csc1=Nc1ccccc1	-25.9%	x	x	1.2%
CCc1ccc(CNc2nc3nc(C)c(Cc4ccccc4)c(=O)n3[nH]2)cc1	10.0%	x	x	2.5%
CCn1nccc1C(=O)Nc1cccc(C)c1C	-14.4%	-0.8	16.2	8.7%
COc1ccccc1Oc1ccc2c(c1)C(=O)N(CC1CCCO1)C2=O (stereo not given)	-11.0%	36.8*	46.0*	13.3%
CCOc1ccc2nc(N3CCC(C(=O)N4CCC5(CC4)OCCO5)CC3)sc2c1	22.3%	40.9*	119.2	-4.1%
CCOC(=O)Cc1csc(NC(=S)NC(=O)c2ccccc2Br)n1	-15.9%	20.5*	13.7	-2.7%
Nc1ccc2c(c1)C/C(=C/c1ccco1)C2=O	-6.8%	56.0*	123.1*	15.8µM*
CCc1ccccc1NC(=O)Cn1c(=O)n(-c2ccc(C)c(C)c2)c(=O)c2oc3ccccc3c21	1.1%	x	x	u
CCCCC(CC)CNC(=O)c1ccc2c(=O)n(Cc3ccc(OC)cc3)c(=O)[nH]c2c1 (stereo not given)	-21.1%	x	x	3.8%
CCCCCC(=O)N/N=C/c1ccc(N(C)C)cc1	25.2%	17.8*	23.0	-12.3%
CCOC(=O)c1c(C)[nH]c(C)c1S(=O)(=O)N(C)CC(=O)Nc1cc(Cl)ccc1OC	-13.0%	x	x	-0.7%
O=C(Nc1nnc(-c2ccc3c(c2)CCCC3)o1)c1c(F)cccc1F	-3.1%	25.8	76.0*	9.7%
O=C(Nc1ccccc1)c1cccc(S(=O)(=O)Nc2cccc(F)c2)c1	8.9%	x	x	12.1%
COC(=O)c1sccc1NC(=O)c1c(Cl)cccc1Cl	-16.3%	-1.0	60.7	-0.8%
Cc1ccc(/C=N/NC(=O)c2ccncc2)cc1	26.7%	22.4*	46.9	-5.2%
COc1ccc(C(=O)Nc2ccccc2-c2nc3ccccc3s2)cc1OC	0.0%	x	x	0.7%
CC1(C)Cc2c(cnn2-c2ccccc2)C(=O)/C1=N\NC(=O)c1ccccc1	x	1.7	-4.9	-3.7%
Cc1c(C(=O)NCc2ccccc2Cl)sc2nc[nH]c(=O)c12	9.1%	x	x	-5.9%
N#C/C(=C/c1ccc(N2CCOCC2)o1)C(=O)NC1CCCCC1	6.5%	18.6*	36.4	31.6µM*
CCOc1ccc(N(Cc2cc3ccc(C)cc3[nH]c2=O)C(=O)COC)cc1	-13.3%	24.3*	28.9	3.9%
O=C(CSc1ccc(-c2ccccc2)nn1)c1cccs1	48.7%	28.1*	54.9	14.4%
Nc1ccc2oc(-c3cccc(Br)c3)nc2c1	12.1%	43.1*	107.7	12.1%
SMILES	FMDV antiviral	Cycloheximide cs	Shiga toxin inh	Sm TGR inh
CCOc1c(Cl)cc(C(=O)N(Cc2ccc(N(C)C)cc2)Cc2ccco2)cc1Cl	-18.2%	x	x	11.4%
CN1Cc2sc(NC(=S)NC(=O)c3ccccc3)c(C#N)c2CC1(C)C	u	47.1*	55.5	31.6µM*
CC(=O)c1sc(Nc2nc(C)cc(C)n2)nc1C	-14.1%	-7.4	-6.3	-1.9%
Cc1ccc(SC(=O)c2c([N+](=O)[O-])c(C)nn2C)cc1	u	11.6*	8.9	5.62µM*
c1ccc(CCNc2ncnc3nc[nH]c23)cc1	-18.9%	37.6*	44.6*	-7.5%
Cc1ccc(NC(=O)c2cnn3c(C(F)F)cc(-c4ccccc4)nc23)cc1F	u	x	x	-3.7%
Cc1ccc([N+](=O)[O-])cc1NC(=O)CCCOc1ccccc1	-0.1%	-0.3	-6.9	6.6%
Cc1sc(NC(=O)c2ccc(=O)n(C)n2)nc1-c1ccccc1	31.0%	31.7*	42.4	4.0%
CC(=O)N(C1=C(N)C(=O)c2ccccc2C1=O)C(C)C	18.2%	2.2	-12.2	7.08µM*
CCCCOc1cccc(C2c3c(oc4ccccc4c3=O)C(=O)N2c2ccccn2)c1 (stereo not given)	-17.8%	x	x	-7.8%
COc1ccc(Cl)cc1-n1c(/C=C/c2cccc3ccccc23)nc2ccccc2c1=O	-22.4%	x	x	6.5%
O=C(O)Cc1ccc(C(=O)c2ccccc2)s1	15.7%	-1.6	-9.6	-12.4%
CN(Cc1ccccc1)C(=O)C(=O)c1ccccc1	32.7%	x	x	x
COc1ccc(CN2C(=O)C(C)N(C(=O)c3c(F)cccc3F)c3ccccc32)cc1 (stereo not given)	35.5µM*	4.0	14.8	0.1%
Cc1ccc(/C=c2\sc3n(c2=O)CN(c2ccc(Br)cc2)CN=3)o1	-2.9%	-3.0	-3.2	12.6µM*
